# Bioassay records as filed in PubChem BioAssay.
# Sampled rows, rich in hits. Any-hit rate of the full collection: about 1.4%.
# Mtb MbtI inh = MbtI salicylate synthase inhibition | P9WFX0 | purified MbtI enzyme, fluorescence intensity read-out | inhibition, % (no concentration beside the values) | hit rate 0.89% among 100,000; in the data active means inhibition mostly above about 56%, no sharp cut-off; inactive means mostly below about 77%
# MenB inh = inhibitors of Mycobacterium tuberculosis MenB enzyme; P9WNP5; MenB enzyme assay, absorbance read-out; inhibition, % (no concentration beside the values); hit rate 0.43% among 100,000; AID 540299; in the data active means inhibition above about 21%, passing the limit was not always enough
# PV pol inh = poliovirus RNA polymerase inhibition | P03300 | hit rate 0.66% among 150,000 | poliovirus polymerase elongation, fluorescence polarization; stronger effect = lower value | AID 588519 | % elongation, % (compound at 16.7 µg/mL); in the data active means % elongation below about 90%
# Target sequence (P03300 1749-2209 limits assumed): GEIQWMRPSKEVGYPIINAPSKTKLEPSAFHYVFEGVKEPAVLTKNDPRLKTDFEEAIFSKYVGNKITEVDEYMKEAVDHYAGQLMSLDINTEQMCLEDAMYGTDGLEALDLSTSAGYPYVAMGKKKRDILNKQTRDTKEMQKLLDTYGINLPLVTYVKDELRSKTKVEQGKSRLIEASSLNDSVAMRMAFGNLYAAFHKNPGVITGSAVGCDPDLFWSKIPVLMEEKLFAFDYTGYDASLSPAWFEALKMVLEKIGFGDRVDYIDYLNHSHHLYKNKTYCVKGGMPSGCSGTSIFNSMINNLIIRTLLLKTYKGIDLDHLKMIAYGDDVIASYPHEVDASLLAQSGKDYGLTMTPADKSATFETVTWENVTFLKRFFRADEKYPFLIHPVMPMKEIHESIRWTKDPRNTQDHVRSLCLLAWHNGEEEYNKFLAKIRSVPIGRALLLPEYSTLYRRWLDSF
# * marks the source's active call; other numbers are inactive results; . = no result shown; ! = repeats disagree.
SMILES,Mtb MbtI inh,MenB inh,PV pol inh
C1CCN=C(Nc2nc3c(s2)CCCC3)CC1,3,-6,106
Cc1ccccc1-n1cnnc1SCC(=O)c1cc(C)n(C2CCS(=O)(=O)C2)c1C (stereo not drawn),8,7,101
Cc1ccc(-n2nnc(C(=O)N3CCCCC3)c2N)cc1,-4,-50,103
S=C(c1cccs1)N1CCCC1,.,-4,101
CCCCS(=O)(=O)Nc1nccs1,-4,-15,99
CCNC(=S)NCc1ccc2c(c1)OCO2,-9,-26,106
O=C(CN1CCNCC1)N1CCCCC1,15,5,104
N#CSC12CN3CN(CN(C3)C1)C2,6,33*,99
CCOC(=O)c1c(NC(=O)c2cc(-c3ccc(OC)c(OC)c3)on2)sc2c1CCCC2,.,.,98
O=C(Nc1ccc(O)cc1)c1c(O)c2ccccc2[nH]c1=O,.,-14,118
COc1ccc(S(=O)(=O)N(Cc2nc(-c3ccc(OC)c(OC)c3)no2)C(C)C)cc1,-3,-57,100
O=C1NC(=O)N(CCc2ccc(F)cc2)C(=O)/C1=C\c1ccc(O)c(O)c1,51*,-33,100
CC(=O)N1C(=O)/C(=C2\SC(=S)N(C(C)C(=O)O)C2=O)c2ccccc21 (stereo not drawn),9,34*,103
CC(C)N1CSC(=S)N(C(C)C)C1,-8,-5,64*
CCN(CC)S(=O)(=O)c1ccc(/C=C/C(=O)Nc2ccccc2C)cc1,-2,.,98
O=C1C(c2c(O)n(-c3cc(Cl)cc(Cl)c3)[nH]c2=O)=Nc2ccccc21,84*,3,103
CCOC(=O)[C@@H]1Nc2ccc(C(=O)O)cc2[C@@H]2C=CC[C@H]12,16,-15,68*
Cc1ccc(P(=Nc2ccccc2C(F)(F)F)(OCCN2CCOCC2)C(C)(C)C)o1 (stereo not drawn),-2,-16,98
CCC(C)n1c(=O)[nH][nH]c1=S (stereo not drawn),51*,-8,103
Cc1noc2ncnc(N(CCO)c3ccccc3)c12,-4,-31,103
CCOC(=O)CC(=O)c1ccccc1,16,34*,107
NC(=S)N1CCC(c2ccccc2)=N1,23,-17,96
Cc1cccc(/C=N/NC(=O)c2ccccn2)c1O,-6,-78,104
O=C(Oc1ccccc1F)N1c2ccccc2Sc2ccccc21,.,-12,109
CC1(C)C(=O)NC(=O)N1C(=O)c1ccccc1,-12,-5,106
SMILES,Mtb MbtI inh,MenB inh,PV pol inh
Cc1cccc(NC(=O)c2cc(N3C(=O)C=CC3=O)ccc2Cl)c1,.,-4,136
Cc1nc(CSc2nncs2)cs1,80*,-40,83*
COc1ccc(C(=O)n2c(=S)nc3cc(C)ccn32)cc1,.,-16,79*
O=C(Cc1ccc2c(c1)OCCO2)Nc1ccnn1C1CCCCC1,15,-16,102
O=C(COC(=O)c1ccc(S(=O)(=O)N2CCCC2)cc1)Nc1ncc(Cl)cc1Cl,-11,-26,111
COc1cc(NC(=O)CSC)cc(OC)c1,3,-27,101
CN(C)/C=C1/C=C(c2ccccc2)OC1=S,80*,-168,99
CCN(CC)C(=O)Cn1nnc(-c2ccccc2)n1,-5,8,100
CCN(C(=O)NC1(C(F)(F)F)Oc2ccc(Cl)cc2O1)C1CCCCC1 (stereo not drawn),71*,-20,100
COc1ccc(CC(=O)Nc2nccs2)cc1OC,.,-11,103
CC1(C)C2CCC1(CS(=O)(=O)N1CCN(Cc3ccccc3)CC1)C(=O)C2 (stereo not drawn),-8,-7,.
CC1CCN(Cc2nc(N)nc(Nc3ccc(Cl)cc3)n2)CC1,-8,-9,95
O=C(N1CCC(O)(c2cccnc2)CC1)C12CC3CC(CC(C3)C1)C2,-1,25*,101
CSc1ccc(-c2nc3ccccc3c(=O)[nH]2)cc1,-7,0,98
COC(=O)c1ccc2occ(C(=O)c3ccc(F)cc3)c2c1,3,-1,100
CC(C)CNC(=O)CSc1nnc(-c2ccc(Cl)cc2)n1N,-34,-12,102
Cc1cc(C)nc(SCc2csc(N)n2)n1,1,-24,98
O=C1C=C(Nc2ccc(F)c(C(F)(F)F)c2)c2ccccc2C1=O,.,-4,62*
CCNc1nc(NCC)n2c(SCC(=O)c3cccs3)nnc2n1,.,-9,105
O=c1ccc(=O)n(Cc2ccccc2)[nH]1,-4,-19,107
COc1ccc(C(=S)N2CCC(C)CC2)cc1,72*,-53,98
COc1ccc(C2C(C(=O)O)c3ccccc3C(=O)N2Cc2ccc(Cl)cc2)cc1 (stereo not drawn),5,5,103
CC(=O)NNc1ncnc2c1cnn2-c1ccc(F)cc1,-2,-15,102
CCN(CC)C(=O)Cn1c(S(=O)(=O)C(C)C)nc2ccccc21,11,-10,100
O=C1CC(NC(=O)c2ccc(Cl)cc2)C(=O)N1 (stereo not drawn),79*,.,102
SMILES,Mtb MbtI inh,MenB inh,PV pol inh
O=C(/C=C/c1ccccc1F)CN1C(=O)c2ccccc2C1=O,-1,-13,101
Cn1cnc(S(=O)(=O)N(Cc2ccccc2)Cc2ccccc2N2CCC(C(=O)O)CC2)c1,-12,4,86*
CCN(CC(=O)NCc1cccs1)Cc1cc(=O)oc2cc(O)ccc12,-8,-2,103
COc1ccc(/C=c2\s/c(=C(/C#N)C(=O)Nc3cccc(C(F)(F)F)c3)n(Cc3ccco3)c2=O)c(OC)c1OC,19,-17,135
CC1Cc2ccccc2N1C(=O)Nc1cccc(F)c1 (stereo not drawn),-26,-25,101
CN(CC(=O)N1CCc2ccccc21)S(=O)(=O)c1ccc2c(c1)CCCC(=O)N2,2,-8,100
CNC(=O)c1sc(NCc2ccco2)nc1C,98*,-25,77*
CCn1cc(C(=O)N2CCN(c3ccc(F)cc3)CC2)c(=O)c2cc(S(=O)(=O)N(C)C3CCCCC3)ccc21,.,.,107
Cc1cc(C)nc(SCc2ccccc2C(=O)N2CCN(Cc3ccc4c(c3)OCO4)CC2)n1,15,-3,99
Cc1nnc(SCc2cccc(C(=O)c3ccccc3)c2)[nH]c1=O,55*,-15,100
Cc1ccc(C2=NN=C(NC(=O)CSc3nnc(C)s3)SC2)cc1,84*,8,99
Nc1c(C(=O)NC2CCCCC2)sc(=S)n1-c1ccccc1,56*,9,97
CC(N)c1cc(F)c(Cl)cc1Cl (stereo not drawn),-10,-23,101
CCOc1cccc(/C=N/n2c(-c3ccc(Cl)cc3)n[nH]c2=S)c1O,79*,-109,85*
O=C(NC1CC1)c1c(O)c2cccc3c2n(c1=O)CC3,23,-32,102
O=C(Nc1ccc2c(c1)CCC2)C1CCN(c2ccc(S(=O)(=O)N3CCCC3)cc2)CC1,0,-32,105
CCn1c(=O)c2sccc2n2c(CCCC(=O)N3CCN(c4ccc(OC)cc4)CC3)nnc12,.,.,49*
N#Cc1cnn(C(=O)c2ccc(NS(=O)(=O)c3cccs3)cc2)c1N,4,-9,100
Nn1c(SCC(=O)NCc2ccc3c(c2)OCO3)nncc1=O,-1,-47,100
NC1CCN(C(=O)NC2CCCCC2)CC1,-3,24*,101
COc1ccc2c(c1)CCc1sc(/N=C/c3ccc(C)cc3)nc1-2,18,-17,101
O=C(O)c1ccc(N2Cc3ccc(Br)cc3C2)cc1,.,-13,104
CN(Cc1ccccc1Cl)C(=O)c1ccc(O)c(Cl)c1,5,-4,104
